PubChem BioAssay AID1159580 (chemical genetic matrix, 2015)
Hit rate of the full screen: of about 5,500 compounds, about 2,000 (36%) were called active. Not shown: some 18% with an inconclusive outcome. Rule as the data show it: active = normalized growth mostly below about 0.91 (no sharp cut-off); inconclusive = no clear call, values can overlap the other calls; inactive = mostly above about 0.92. The list shows a part of the results.

Experiment: chemical genetic growth profiling, strain panel (AID 1159580);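 also: tested at 20 µM; growth read once vehicle control cultures reached saturation at 30 °C; 1 = growth at the plate median or of vehicle wells; lower values mean less growth of the strain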
Settings: growth OD
[1] = S. cerevisiae deletion strains, locus YHR030C, strain SLT2, hits give low values

Measured: normalized growth

CCCN(CCC)S(=O)(=O)c1ccc(C(=O)NCC(=O)O)cc1
inactive: S. cerevisiae deletion strains, locus YAL013W, strain DEP1, hits give low values 1.01 | S. cerevisiae deletion strains, locus YBR229C, strain ROT2, hits give low values 1 | S. cerevisiae deletion strains, locus YDL101C, strain DUN1, hits give low values 1 | S. cerevisiae deletion strains, locus YDL134C, strain PPH21, hits give low values 0.996 | S. cerevisiae deletion strains, locus YDR150W, strain NUM1, hits give low values 0.907 | S. cerevisiae deletion strains, locus YEL061C, strain CIN8, hits give low values 1.02 | S. cerevisiae deletion strains, locus YGR078C, strain PAC10, hits give low values 0.998 | [1] 1.03 | S. cerevisiae deletion strains, locus YHR087W, strain rtc3, hits give low values 1.02 | S. cerevisiae deletion strains, locus YJR043C, strain POL32, hits give low values 0.996 | S. cerevisiae deletion strains, locus YJR075W, strain HOC1, hits give low values 1.02 | S. cerevisiae deletion strains, locus YKL190W, strain CNB1, hits give low values 0.996 | S. cerevisiae deletion strains, locus YLR039C, strain RIC1, hits give low values 0.993 | S. cerevisiae deletion strains, locus YLR058C, strain SHM2 (second series), hits give low values 1.01 | S. cerevisiae deletion strains, locus YLR085C, strain ARP6, hits give low values 0.984 | S. cerevisiae deletion strains, locus YLR262C, strain YPT6, hits give low values 1.01 | S. cerevisiae deletion strains, locus YML094W, strain GIM5, hits give low values 1 | S. cerevisiae deletion strains, locus YMR219W, strain ESC1, hits give low values 1 | S. cerevisiae deletion strains, locus YMR263W, strain SAP30, hits give low values 0.989 | S. cerevisiae deletion strains, locus YNL153C, strain GIM3, hits give low values 1 | S. cerevisiae deletion strains, locus YNL298W, strain CLA4 (second series), hits give low values 1.02 | S. cerevisiae deletion strains, locus YNL322C, strain KRE1, hits give low values 1.01 | S. cerevisiae deletion strains, locus YNR030W, strain Alg12, hits give low values 1.01 | S. cerevisiae deletion strains, locus YPL055C, strain LGE1, hits give low values 1.02 | S. cerevisiae deletion strains, locus YPL241C, strain CIN2, hits give low values 1 | S. cerevisiae deletion strains, locus YPR135W, strain CTF4, hits give low values 1.01 | S. cerevisiae strains, strain wild type, hits give low values 1.01

CC1(C)N([O-])[N+](=O)C1(C)Br (configuration not stated)
inactive: S. cerevisiae deletion strains, locus YAL021C, strain ccr4, hits give low values 0.967 | S. cerevisiae deletion strains, locus YAL026C, strain drs2, hits give low values 0.99 | S. cerevisiae deletion strains, locus YAL030W, strain snc1, hits give low values 1 | S. cerevisiae deletion strains, locus YBL061C, strain skt5, hits give low values 0.981 | S. cerevisiae deletion strains, locus YBR009C, strain hhf1, hits give low values 0.995 | S. cerevisiae deletion strains, locus YBR023C, strain chs3, hits give low values 0.983 | S. cerevisiae deletion strains, locus YBR171W, strain sec66, hits give low values 0.968 | S. cerevisiae deletion strains, locus YBR231C, strain swc5, hits give low values 0.988 | S. cerevisiae deletion strains, locus YBR279W, strain paf1, hits give low values 0.995 | S. cerevisiae deletion strains, locus YCL011C, strain gbp2, hits give low values 0.965 | S. cerevisiae deletion strains, locus YCL016C, strain dcc1, hits give low values 0.99 | S. cerevisiae deletion strains, locus YCL061C, strain MRC1, hits give low values 1 | S. cerevisiae deletion strains, locus YCL069W, strain vba3, hits give low values 0.969 | S. cerevisiae deletion strains, locus YCR088W, strain abp1, hits give low values 0.967 | S. cerevisiae deletion strains, locus YDL005C, strain med2, hits give low values 0.978 | S. cerevisiae deletion strains, locus YDL040C, strain nat1, hits give low values 0.992 | S. cerevisiae deletion strains, locus YDR001C, strain nth1, hits give low values 0.987 | S. cerevisiae deletion strains, locus YDR069C, strain doa4, hits give low values 0.992 | S. cerevisiae deletion strains, locus YDR137W, strain rgp1, hits give low values 1.07 | S. cerevisiae deletion strains, locus YDR159W, strain sac3, hits give low values 0.98 | S. cerevisiae deletion strains, locus YDR195W, strain ref2 0.972 | S. cerevisiae deletion strains, locus YDR297W, strain sur2, hits give low values 0.987 | S. cerevisiae deletion strains, locus YDR334W, strain swr1, hits give low values 0.969 | S. cerevisiae deletion strains, locus YDR335W, strain msn5, hits give low values 0.968 | S. cerevisiae deletion strains, locus YDR392W, strain spt3, hits give low values 0.906 | S. cerevisiae deletion strains, locus YEL003W, strain gim4, hits give low values 0.984 | S. cerevisiae deletion strains, locus YEL037C, strain rad23, hits give low values 0.982 | S. cerevisiae deletion strains, locus YEL061C, strain CIN8 (second series), hits give low values 0.973 | S. cerevisiae deletion strains, locus YER015W, strain faa2, hits give low values 0.962 | S. cerevisiae deletion strains, locus YER016W, strain bim1, hits give low values 0.992 | S. cerevisiae deletion strains, locus YER111C, strain swi4, hits give low values 0.996 | S. cerevisiae deletion strains, locus YER155C, strain BEM2 (second series), hits give low values 0.974 | S. cerevisiae deletion strains, locus YFR010W, strain ubp6, hits give low values 0.979 | S. cerevisiae deletion strains, locus YGL167C, strain pmr1, hits give low values 0.987 | S. cerevisiae deletion strains, locus YGL173C, strain kem1, hits give low values 0.984 | S. cerevisiae deletion strains, locus YGL227W, strain vid30, hits give low values 0.982 | S. cerevisiae deletion strains, locus YGL240W, strain doc1, hits give low values 0.994 | S. cerevisiae deletion strains, locus YGL253W, strain hxk2, hits give low values 0.982 | S. cerevisiae deletion strains, locus YHR013C, strain ard1, hits give low values 0.977 | S. cerevisiae deletion strains, locus YHR027C, strain rpn1, hits give low values 0.991 | [1] 0.966 | S. cerevisiae deletion strains, locus YHR079C, strain IRE1, hits give low values 0.966 | S. cerevisiae deletion strains, locus YHR142W, strain chs7, hits give low values 0.968 | S. cerevisiae deletion strains, locus YJL092W, strain hpr5, hits give low values 0.963 | S. cerevisiae deletion strains, locus YJL095W, strain BCK1 (second series), hits give low values 0.973 | S. cerevisiae deletion strains, locus YJL095W, strain BCK1, hits give low values 0.975 | S. cerevisiae deletion strains, locus YJL115W, strain asf1, hits give low values 0.979 | S. cerevisiae deletion strains, locus YJL129C, strain trk1, hits give low values 0.976 | S. cerevisiae deletion strains, locus YJL154C, strain vps35, hits give low values 0.969 | S. cerevisiae deletion strains, locus YJL164C, strain tpk1, hits give low values 0.995 | S. cerevisiae deletion strains, locus YJL166W, strain qcr8, hits give low values 0.988 | S. cerevisiae deletion strains, locus YJL187C, strain SWE1, hits give low values 1.01 | S. cerevisiae deletion strains, locus YJR066W, strain TOR1, hits give low values 0.907 | S. cerevisiae deletion strains, locus YKL160W, strain elf1, hits give low values 0.998 | S. cerevisiae deletion strains, locus YKR026C, strain gcn3, hits give low values 0.984 | S. cerevisiae deletion strains, locus YKR091W, strain srl3, hits give low values 0.995 | S. cerevisiae deletion strains, locus YLL001W, strain dnm1, hits give low values 1 | S. cerevisiae deletion strains, locus YLL026W, hits give low values 0.986 | S. cerevisiae deletion strains, locus YLL041C, strain sdh2, hits give low values 0.99 | S. cerevisiae deletion strains, locus YLR027C, strain aat2, hits give low values 1 | S. cerevisiae deletion strains, locus YLR113W, strain HOG1, hits give low values 0.993 | S. cerevisiae deletion strains, locus YLR221C, strain rsa3, hits give low values 0.985 | S. cerevisiae deletion strains, locus YLR258W, strain gsy2, hits give low values 0.985 | S. cerevisiae deletion strains, locus YLR262C, strain YPT6 (second series), hits give low values 1.03 | S. cerevisiae deletion strains, locus YLR320W, strain mms22, hits give low values 0.985 | S. cerevisiae deletion strains, locus YLR342W, strain FKS1, hits give low values 0.978 | S. cerevisiae deletion strains, locus YLR357W, strain rsc2, hits give low values 0.999 | S. cerevisiae deletion strains, locus YLR370C, strain arc18, hits give low values 0.982 | S. cerevisiae deletion strains, locus YLR384C, strain iki3, hits give low values 0.986 | S. cerevisiae deletion strains, locus YML120C, strain ndi1, hits give low values 0.984 | S. cerevisiae deletion strains, locus YMR058W, strain fet3, hits give low values 0.994 | S. cerevisiae deletion strains, locus YMR125W, strain sto1, hits give low values 0.974 | S. cerevisiae deletion strains, locus YMR129W, hits give low values 0.992 | S. cerevisiae deletion strains, locus YMR205C, strain PFK2, hits give low values 0.998 | S. cerevisiae deletion strains, locus YMR231W, strain pep5, hits give low values 0.96 | S. cerevisiae deletion strains, locus YNL071W, strain lat1, hits give low values 0.973 | S. cerevisiae deletion strains, locus YNL183C, strain NPR1, hits give low values 0.912 | S. cerevisiae deletion strains, locus YNL209W, strain ssb2, hits give low values 0.989 | S. cerevisiae deletion strains, locus YNL248C, strain rpa49, hits give low values 0.992 | S. cerevisiae deletion strains, locus YNL322C, strain KRE1 (second series), hits give low values 0.979 | S. cerevisiae deletion strains, locus YNR049C, strain mso1, hits give low values 0.99 | S. cerevisiae deletion strains, locus YOR001W, strain rrp6, hits give low values 0.988 | S. cerevisiae deletion strains, locus YOR070C, strain gyp1, hits give low values 0.976 | S. cerevisiae deletion strains, locus YOR080W, strain dia2, hits give low values 0.985 | S. cerevisiae deletion strains, locus YOR083W, strain WHI5, hits give low values 0.994 | S. cerevisiae deletion strains, locus YOR106W, strain vam3, hits give low values 0.966 | S. cerevisiae deletion strains, locus YOR231W, strain MKK1, hits give low values 0.977 | S. cerevisiae deletion strains, locus YOR265W, strain rbl2, hits give low values 0.993 | S. cerevisiae deletion strains, locus YOR270C, strain vph1, hits give low values 1.01 | S. cerevisiae deletion strains, locus YOR290C, strain snf2, hits give low values 0.987 | S. cerevisiae deletion strains, locus YPL051W, strain arl3, hits give low values 0.985 | S. cerevisiae deletion strains, locus YPL078C, strain atp4, hits give low values 0.986 | S. cerevisiae deletion strains, locus YPL106C, strain sse1, hits give low values 0.977 | S. cerevisiae deletion strains, locus YPL240C, strain hsp82, hits give low values 0.97 | S. cerevisiae deletion strains, locus YPL256C, strain CLN2, hits give low values 0.956
